Test results: PubChem BioAssay (Tox21)
Results filed as inconclusive are left out. A call without a number means that no potency is given here. Calls of active or inactive are those of the source. The call rests on the fitted dose curve.

assay: qHTS assay for small molecule disruptors of the mitochondrial membrane potential - cell viability (AID 720634); conditions: HepG2 viability, ATP luminescence (CellTiter-Glo), 1 h; series mostly up to 83.2 µM; further: nearly all actives have a fitted effect of over 20% in size
Source text: U.S. Tox21 Program National Center for Advancing Translational Sciences [NCATS] NIH Chemical Genomics Center [NCGC] U.S. Environmental Protection Agency [EPA] National Institutes of Environmental Health Sciences [NIEHS] National Toxicology Program [NTP] U.S. Food and Drug Administration [FDA] Tox21 Assay Overview: Mitochondrial membrane potential (MMP), one of the parameters for mitochondrial function, is generated by mitochondrial electron transport chain that creates an electrochemical gradient by a series of redox reactions. This gradient drives the synthesis of ATP, a crucial molecule for various cellular processes. Measuring MMP in living cells is commonly used to assess the effect of chemicals on mitochondrial function; decreases in MMP can be detected using lipophilic cationic fluorescent dyes. […] The dye accumulates in the mitochondria of healthy cells as aggregates, with red fluorescence. The mitochondrial potential decreases and the dye could not accumulate in the mitochondria and remains in the cytoplasm in monomers, with green fluorescence. In addition to the mitochondrial potential assay, these cells were also used to test the cytotoxicity by determining the cell viability in the culture based on the quantitation of ATP present. The cytotoxicity was measured in the same assay well of MMP assay.
Tox21 Assay Protocol Summary: 2,000 HepG2 cells in 5 uL/well were dispensed into black, clear-bottom 1536-well plates using a Multidrop Combi (Thermo Scientific) dispenser. The assay plates were incubated for an overnight at 37 C to allow cells to attach to the wells, followed by the transfer of 23 nL compound or DMSO vehicle by a pin tool (Kalypsys). The plates were incubated for 1 hr at 37 C and 5% CO2, followed by the addition of 5 uL of 2X m-MPI dye into each well using Flying Reagent Dispenser (Aurora Discovery) and then CellTiter-Glo reagent was added at 4 uL/well and incubated 30 min at room temperature. Then luminescence intensity was quantified on a ViewLux CCD-based plate reader.
Potency means the concentration at half of the fitted maximal effect.

| SMILES | Potency |
| --- | --- |
| O=C(O)c1cc(-c2ccccc2)nc2ccccc12 | inactive |
| O=C(O)c1ccc([N+](=O)[O-])cc1 | inactive |
| CC1(C)O[C@@H]2C[C@H]3[C@@H]4C[C@H](F)C5=CC(=O)CC[C@]5(C)[C@H]4[C@@H](O)C[C@]3(C)[C@]2(C(=O)CO)O1 | inactive |
| CC(C)(N=C=O)c1cccc(C(C)(C)N=C=O)c1 | inactive |
| CC1=C(/C=C/C(C)=C/C=C/C(C)=C/CO)C(C)(C)CCC1 | inactive |
| O=C1CCCCC1 | inactive |
| CC1COc2ccccc2N1C(=O)C(Cl)Cl (stereo not given) | inactive |
| O=C(Cl)c1c(Cl)c(Cl)c(C(=O)Cl)c(Cl)c1Cl | inactive |
| O=[N+]([O-])c1cc(N(CCO)CCO)ccc1NCCO | inactive |
| C[C@@H]1O[C@@H](OC[C@H]2O[C@@H](Oc3c(-c4ccc(O)c(O)c4)oc4cc(O)cc(O)c4c3=O)[C@H](O)[C@@H](O)[C@@H]2O)[C@H](O)[C@H](O)[C@H]1O | inactive |
| CCOC(=O)[C@H](CCc1ccccc1)N[C@@H](C)C(=O)N1Cc2ccccc2C[C@H]1C(=O)O | inactive |
| NC(=O)NNc1ccccc1 | inactive |
| CCC(C)C=O (stereo not given) | inactive |
| Oc1ccc(OCc2ccccc2)cc1 | inactive |
| O=[N+]([O-])c1cccc(Cl)c1 | inactive |
| Cc1cc(NS(=O)(=O)c2ccc(N)cc2)no1 | inactive |
| NCCNCCNCCNCCN | inactive |
| CCCCC(CC)COC(=O)/C=C\C(=O)OCC(CC)CCCC (stereo not given) | inactive |
| CC(=O)Nc1ccc(C(=O)O)cc1 | inactive |
| c1ccc2ccccc2c1 | inactive |

| SMILES | Potency |
| --- | --- |
| CCCCC(CC)COC(C)=O (stereo not given) | inactive |
| C=CC(=O)OCCCCCCCC(C)C | inactive |
| NCCc1ccc(O)c(O)c1 | inactive |
| S=c1nc[nH]c2nc[nH]c12 | inactive |
| CCCCCCCCCCC=CC1CC(=O)OC1=O (stereo not given) | inactive |
| CC(=O)CCc1ccccc1 | inactive |
| CS(=O)(=O)c1ccc([C@@H](O)[C@@H](CO)NC(=O)C(Cl)Cl)cc1 | inactive |
| C=C(C)C(=O)OCCCCCCCCCCCC | inactive |
| Cc1cc(O)c2c(c1)C(=O)c1cc(O)cc(O)c1C2=O | 15 µM (active) |
| Nc1nc2ncc(CNc3ccc(C(=O)N[C@@H](CCC(=O)O)C(=O)O)cc3)nc2c(=O)[nH]1 | inactive |
| CCCCCCCCC | inactive |
| OCCOCCOCCOCCO | inactive |
| CC(C)(C)C(=O)C1C(=O)c2ccccc2C1=O | inactive |
| CCCCC/C=C\C/C=C\CCCCCCCC(=O)OC | inactive |
| c1ccc2[nH]cnc2c1 | inactive |
| O=C1N=C(O)CN1/N=C/c1ccc(-c2ccc([N+](=O)[O-])cc2)o1 | inactive |
| COC(=O)Nc1nc2ccc(Sc3ccccc3)cc2[nH]1 | inactive |
| ClC1=C(Cl)C(Cl)(Cl)C(Cl)=C1Cl | inactive |
| CCc1ccc(O)cc1 | inactive |
| NC(=O)/N=N/C(N)=O | inactive |
